In PubChem BioAssay (NCI):
About 83,000 compounds went through this panel and 20% of them were active in at least one assay; those are over-represented in the sample as a whole.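 Compound tested at a single concentration for 48 hours in 96-well plates; a percent growth value below 10 was scored as active.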

Columns and labels:
Test in all cases: NCI-60 one-dose screen, 48 h (100 = growth as untreated, 0 = no growth, -100 = all killed)
Details in all cases: 10 µM unless noted
[1] = test system: NCI-H23 lung
[2] = test system: NCI-H226 lung
[3] = test system: NCI-H322M lung
[4] = test system: HOP-62 NSCLC
[5] = test system: NCI-H460 lung
[6] = test system: HOP-92 NSCLC
[7] = test system: NCI-H522 lung
[8] = test system: A549/ATCC NSCLC
[9] = test system: 786-0 renal
[10] = test system: COLO 205 colon
[11] = test system: DU-145 prostate
[12] = test system: K-562 leukemia
[13] = test system: MALME-3M melanoma
[14] = test system: MDA-MB-231 breast
[15] = test system: RXF 393 renal
[16] = test system: SF-268 CNS
[17] = test system: SF-295 CNS
[18] = test system: SF-539 CNS
[19] = test system: UACC-257 melanoma
[20] = test system: M14 melanoma

Measured: growth

COC(CCCl)c1ccc(Cl)cc1 (stereo not given)
inactive: [1] 107% | [2] 101% | [3] 97.5% | [4] 114% | [5] 107% | [6] 121% | [7] 74.6% | [8] 95.4% | [9] 100% | [10] 111% | [11] 111% | [12] 89% | [13] 98.9% | [14] 119% | [15] 113% | [16] 110% | [17] 112% | [18] 101% | [19] 78% | [20] 101%

CCOC(=O)c1cc(Cl)c(O)c(Cl)c1
inactive: [1] 103% | [2] 103% | [3] 117% | [4] 106% | [5] 108% | [6] 109% | [7] 103% | [8] 100% | [9] 107% | [10] 99.6% | [11] 104% | [12] 121% | [13] 114% | [14] 106% | [15] 116% | [16] 97.7% | [17] 103% | [18] 106% | [19] 109% | [20] 105%

COC(=O)c1ccc([N+](=O)[O-])c(C)c1
inactive: [1] 107% | [2] 102% | [3] 93.2% | [4] 98.5% | [5] 105% | [6] 90.4% | [7] 107% | [8] 107% | [9] 103% | [10] 111% | [11] 113% | [12] 134% | [13] 96.9% | [14] 117% | [15] 105% | [16] 105% | [17] 109% | [18] 96.2% | [19] 101% | [20] 94%

Clc1ccc(/C=C/c2ccccn2)cc1
inactive: [1] 91.2% | [2] 101% | [3] 107% | [4] 94.7% | [5] 104% | [6] 56.3% | [7] 87.1% | [8] 92.2% | [9] 98.1% | [10] 105% | [11] 109% | [12] 107% | [13] 108% | [14] 98.9% | [15] 116% | [16] 91.3% | [17] 100% | [18] 94.2% | [19] 103% | [20] 101%

NC(CO)(CO)c1ccccc1
inactive: [1] 99.1% | [2] 96.6% | [3] 101% | [4] 100% | [5] 99.1% | [6] 88.1% | [7] 95.3% | [8] 100% | [9] 106% | [10] 103% | [11] 101% | [12] 111% | [13] 105% | [14] 111% | [15] 101% | [16] 97.6% | [17] 104% | [18] 104% | [19] 96.5% | [20] 94.9%

Cc1ccc(NC(=O)c2ccccc2Cl)cc1
inactive: [1] 102% | [2] 108% | [3] 113% | [4] 113% | [5] 101% | [6] 75.5% | [7] 98.6% | [8] 106% | [9] 105% | [10] 120% | [11] 112% | [12] 99.6% | [13] 123% | [14] 118% | [15] 108% | [16] 109% | [17] 108% | [18] 107% | [19] 131% | [20] 114%

Oc1cccc(CNC2CCCCC2)c1
inactive: [1] 107% | [2] 102% | [3] 129% | [4] 111% | [5] 116% | [6] 97.5% | [7] 90.4% | [8] 101% | [9] 102% | [10] 120% | [11] 119% | [12] 101% | [13] 129% | [14] 102% | [15] 114% | [16] 103% | [17] 120% | [18] 106% | [19] 119% | [20] 99.9%

Cc1ccc(O)c(N)c1
inactive: [1] 121% | [2] 97% | [3] 98.1% | [4] 132% | [5] 103% | [6] 126% | [7] 70.6% | [8] 98.7% | [9] 115% | [10] 117% | [11] 122% | [12] 113% | [13] 103% | [14] 92.8% | [15] 117% | [16] 112% | [17] 131% | [18] 103% | [19] 111% | [20] 108%

NC(=O)N1CCOCC1
inactive: [1] 106% | [2] 100% | [3] 106% | [4] 95.4% | [5] 108% | [6] 72.9% | [7] 94.2% | [8] 106% | [9] 108% | [10] 113% | [11] 123% | [12] 96.6% | [13] 111% | [14] 128% | [15] 117% | [16] 109% | [17] 115% | [18] 117% | [19] 119% | [20] 108%
